Source: PubChem BioAssay
GRK2 aptamer HTS = inhibitors of human GRK2 displacing RNA aptamer. P25098. bead flow cytometry, FAM-aptamer displacement from GRK2. inhibition of aptamer binding, % at 10 µM. 330,000 tested, 0.59% active;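 active means inhibition of aptamer binding above 40%, roughly 3 SD of noise, on plates passing a quality check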;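 further: median bead fluorescence of bound FAM aptamer so fluorescent compounds give negative values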
MEKK3 PB1 HTS = raises or lowers MEK5 binding to the human MEKK3 PB1 domain | AID 1529 | binding response (% of control), % at 10 µM | bead-based flow cytometry, Alexa488-MEK5 binding to MEKK3; actives lie on both sides; 0 = blocked by unlabeled MEK5, 100 = vehicle | Q99759 | 290,000 tested, 1.4% active;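 active means binding response more than 3 SD above or below the average of its plate-row segment, actives on both sides; inconclusive means wells at one plate position flagged as instrument error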;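 further: Alexa488 bead fluorescence after subtracting the streptavidin-only scavenger bead signal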
MEKK2wt PB1 HTS = raises or lowers MEK5 binding to wildtype human MEKK2 PB1 domain | Q9Y2U5 | bead flow cytometry, Alexa488-MEK5 binding to MEKK2 WT; actives lie on both sides | binding response (% of control), % at 10 µM | 290,000 tested, 1.1% active; in the data active means binding response below about 67% or above about 130%; inconclusive means no clear call, values can overlap the other calls; inactive means in between
MEKK2 mut-MEK5 = signal of MEK5 binding to mutant human MEKK2 PB1 domain; 290,000 tested, 0.35% active; AID 1530; percent response, % at 10 µM; bead flow cytometry, Alexa488-MEK5 binding to MEKK2 mutant; in the data active means percent response above about 24%, passing the limit was not always enough
An asterisk follows results filed as active; ? = inconclusive; . = no result shown; [ ] = dose if it differs, or a comment. This is a sample that favours compounds with a hit; in the whole collection about 2.5% have one here.

SMILES	GRK2 aptamer HTS	MEKK3 PB1 HTS	MEKK2wt PB1 HTS	MEKK2 mut-MEK5
CC(=O)c1cccc(OCC(=O)N(C)CC(=O)NCc2ccco2)c1	86.0*	.	.	.
O=C(C[C@@H]1C/C=C\CC[C@H](Cc2ccc(F)cc2)C(=O)OC[C@@H]2CCCN2C1=O)NCCO	0.0	.	.	.
CCc1ccc(C(=O)NCc2cnn(C)c2)s1	1.0	103.0	106.0	3.0
C[C@@H](C(=O)N1CCN(C(=O)OC(C)(C)C)CC1)n1cc(-c2cn([C@@H](C)C(=O)N3CCN(C(=O)OC(C)(C)C)CC3)nn2)nn1	.	89.0	4.0*	4.0
Cc1ccc(S(=O)(=O)N(CCCO)Cc2cc3c(C)ccc(C)c3[nH]c2=O)cc1	0.0	90.0	-2.0*	-12.0
CN(C)CCN(Cc1ccco1)C(=O)c1cc2c(Cl)nc3ccccc3c2s1	0.0	98.0	114.0	-8.0
COc1ccc(CN2CCOCCOCCOCCOCC2)cc1	0.0	94.0	-3.0*	19.0
COC(=O)c1ccc2c(c1)C(C)(C)C(/C=C/c1ccc(O)cc1)=[N+]2C	3.0	72.0	51.0*[inhibitor]	-8.0
COc1cc(CN2CCN(S(=O)(=O)c3ccc(F)cc3)CC2)cc(OC)c1OC	0.0	102.0	100.0	3.0
Cc1cccc(C(=O)Nc2ccc(C)c(OC(=O)c3cccc(C)c3)c2)c1	.	2.0*[inhibitor]	-2.0*[inhibitor]	-26.0
CN1Cc2sc(NC(=S)NC(=O)c3ccccc3)c(C#N)c2CC1(C)C	32.0	93.0	-14.0*	11.0
O=C(Nc1ccncc1)C1CCN(S(=O)(=O)c2ccc(Cl)c(C(F)(F)F)c2)CC1	0.0	.	.	.
O=C(CC(Nc1ccccc1)c1ccccc1)C1CC1 (stereo not drawn)	0.0	101.0	102.0	-10.0
O=C(Cn1cnc([N+](=O)[O-])c1)c1ccc(Cl)cc1	2.0	.	.	.
COc1ccc([N+](=O)[O-])cc1/C=N/NC(=O)CNC(=O)c1cccc(F)c1	2.0	100.0	104.0	3.0
Cc1ccccc1Oc1nc2c(C)cccn2c(=O)c1/C=C(\C#N)C(=O)NC1CCS(=O)(=O)C1 (stereo not drawn)	0.0	94.0	93.0	-6.0
Cc1c(OCc2ccccc2)cccc1OCc1ccccc1	.	93.0	98.0	3.0
Cc1cccc(C)c1NC(=O)C1c2cccc[n+]2CC(=O)N1Cc1ccc2c(c1)OCO2 (stereo not drawn)	0.0	99.0	50.0*	44.0
Cc1ccc(C(C)C)c(OCc2nn(CC(=O)c3ccc(Cl)cc3)c3[n+]2CCCCC3)c1	0.0	91.0	192.0*	18.0
C/C=C/C(=O)Nc1nnc(-c2ccccc2C)s1	4.0	98.0	82.0	-9.0
CCOc1ccc(OCCC(=O)N(CC)CC(=O)NCc2ccc(Cl)cc2)cc1	3.0	.	.	.
COc1cc(C(=O)N/N=C(\c2ccccc2)c2ccccn2)cc(OC)c1OC	0.0	134.0*	106.0	0.0
COc1ccccc1N1CCN(S(=O)(=O)CCNC(=O)C2CC2)CC1	0.0	.	.	.
Cc1nn(C(C)C)c(C)c1CN1CCC(C(=O)Nc2cccc(-c3cccc(F)c3)c2)CC1	0.0	99.0	135.0*	9.0
CCn1cc(CN2CCCC(C(=O)Nc3cccc(-c4cc5ccccc5[nH]4)c3)C2)cn1 (stereo not drawn)	0.0	103.0	147.0*	22.0
SMILES	GRK2 aptamer HTS	MEKK3 PB1 HTS	MEKK2wt PB1 HTS	MEKK2 mut-MEK5
CCC(=O)N1CCc2cc(Br)cc(S(=O)(=O)N3CCCCC3CC)c21 (stereo not drawn)	1.0	101.0	98.0	0.0
CCOc1cc(C(=O)Nc2ncn[nH]2)cc(OCC)c1OCC	0.0	105.0	103.0	3.0
Cc1c(/C=N/NC(=O)c2cccnc2)c2ccccc2n1Cc1ccccc1	0.0	105.0	62.0*[inhibitor]	110.0*
COc1ccc(N2Cc3ccccc3C2=O)cc1	5.0	105.0	106.0	2.0
CCn1c(C)c(C)c2cc(C(=O)NCCCN3CCCCC3C)ccc21 (stereo not drawn)	0.0	103.0	17.0*	41.0*
Cc1occc1-c1nnc(SCC(=O)Nc2ccccc2)n1C	0.0	92.0	-13.0*	3.0
Cc1nn(-c2ccc(C(=O)NCC(c3ccco3)N3CCCC3)cc2)c(C)c1Cl (stereo not drawn)	0.0	.	.	.
Cc1ccc(-c2c[n+](CC(=O)Nc3ccccc3C)c3n2CCC3)cc1	0.0	97.0	100.0	-7.0
CCOC(=O)c1[nH]c(C)c(C(=O)NCc2ccco2)c1C	4.0	101.0	102.0	2.0
